Measured values as given in PubChem BioAssay (Tox21).
Values joined by “and” are separate entries in the source; they are usually repeats but may differ in a detail not shown here. Equal values may be shown once. Records with an inconclusive call do not appear. Entries that show only a call come without a potency. A structure can be active in one record and inactive in another. Active and inactive are the calls of the source. Unless noted, calls follow the shape of the full dose curve.

Key:
[1] = Nuclear factor erythroid 2-related factor 2/antioxidant responsive element (Nrf2/ARE) small molecule agonists: qHTS cell viability counter screen in human keratinocytes (AID 1919968; active = well fitted curve in the direction sought with a large enough effect in the repeat runs; an effect the other way counts as inactive or inconclusive; also: nearly all actives have a fitted effect of over 55% in size)
Outline: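 Cytotoxicity was multiplexed with the Nrf2/ARE luciferase assay in the same wells. Stably transfected HaCaT keratinocytes were treated with test compounds for 23 h at 37 C. Cell viability was then measured by CellTiter-Fluor fluorescence.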

[2] = Nuclear factor erythroid 2-related factor 2/antioxidant responsive element (Nrf2/ARE) small molecule agonists: luciferase reporter gene qHTS assay in human keratinocytes (AID 1919969); also: nearly all actives have a fitted effect of over 35% in size; also: potency is read from the fitted curve at half-maximal effect
[3] = molecular target: Gonadotropin-releasing hormone receptor (Homo sapiens) (UniProt P30968); assay: Human gonadotropin-releasing hormone receptor (GnRHR) small molecule agonists, calcium flux assay in GnRHR-HEK293 cells (AID 1920063); also: nearly all actives have a fitted effect of over 35% in size
Outline: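 Agonist activity was measured as intracellular calcium flux in HEK293 cells engineered to stably express human GnRHR. After dye loading for 1 hour at 37 C, compounds in DMSO were added and fluorescence was followed for 3 minutes.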

[4] = molecular target: KiSS-1 receptor (Homo sapiens) (UniProt Q969F8); assay: Human kisspeptin (KISS1R) small molecule agonists, calcium flux assay in KISS1R-HEK293 cells (AID 1920064; active = well fitted curve in the direction sought with a large enough effect in the repeat runs; an effect the other way counts as inactive or inconclusive)
Outline: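 Agonist activity is monitored as intracellular calcium rise in engineered HEK293 cells carrying human KISS1R. Cells are dye-loaded for 1 h at 37 C before compound addition, and fluorescence is recorded for 3 min.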

[5] = p53 small molecule agonists, cell-based qHTS assay with human liver microsomes (AID 1963577)
Outline: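 p53RE-bla cells, 4,000/well, compound added after 5 h, with human liver microsomes 0.5 mg/mL and NADPH 0.5 mg/mL final; 16 h at 37 C, then LiveBLAzer 2 h RT, fluorescence.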

[6] = p53 small molecule agonists, cell-based qHTS assay with rat liver microsomes (AID 1963578)
Outline: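 p53RE-bla cells, 4,000/well, pre-incubated 5 h, then given compounds plus rat liver microsomes (0.5 mg/mL final) and NADPH (0.5 mg/mL final). Incubation 16 h at 37 C; beta-lactamase reporter read by LiveBLAzer fluorescence after 2 h at room temperature.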

[7] = p53 small molecule agonists, cell-based qHTS assay with human liver microsomes: qHTS cell viability counter screen (AID 1963579); also: nearly all actives have a fitted effect of over 45% in size
Outline: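 p53RE-bla cells, 4,000/well, dosed 5 hours after plating, with human liver microsomes (0.5 mg/mL final) plus NADPH (0.5 mg/mL final), 16 hours at 37 C. Viability read as CellTiter-Glo luminescence after 30 min at room temperature.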

[8] = p53 small molecule agonists, cell-based qHTS assay with rat liver microsomes: qHTS cell viability counter screen (AID 1963580); also: nearly all actives have a fitted effect of over 45% in size
Outline: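 Rat liver microsome (0.5 mg/mL final) and NADPH (0.5 mg/mL final) co-incubation with compounds for 16 h at 37 C on HCT-116 p53RE-bla cells; cytotoxicity taken from intracellular ATP luminescence.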

[9] = p53 small molecule agonists, cell-based qHTS assay (AID 1963582; active = well fitted activation curve with a large enough effect in the signal ratio in the repeat runs, not every such curve was filed as active; the % refers to the signal ratio)
Outline: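 Cells carrying a p53-responsive bla reporter are treated with test compounds for 16 h at 37 C; beta-lactamase activity is then detected with LiveBLAzer B/G FRET substrate after 2 h at room temperature.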

[10] = molecular target: Muscarinic acetylcholine receptor M1 (Homo sapiens) (UniProt P11229); assay: Cholinergic receptor muscarinic 1 (CHRM1) small molecule agonists, cell-based qHTS assay (AID 1963589); also: nearly all actives have a fitted effect of over 35% in size
Outline: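 Cells were plated and incubated 18 h at 37 C/5% CO2, loaded with calcium dye for 1 h at 37 C, then treated with compounds in DMSO. Fluorescence was recorded kinetically at 1 sec intervals.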

[11] = cAMP Responsive Elements (CRE) small molecule antagonists, cell-based qHTS assay (AID 1963591; active = well fitted inhibition curve with a large enough effect in the signal ratio in the repeat runs, not every such curve was filed as active; the % refers to the signal ratio)
Outline: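 Cells (CRE-bla HEK 293T, DMEM with 10% dialyzed FBS and 25 mM HEPES) are seeded and incubated 18 h. Compounds are added with NKH477 agonist at 0.25 uM final for 3 h, then FRET substrate for 2 h.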

[12] = molecular target: Beta-2 adrenergic receptor (Homo sapiens) (UniProt P07550); assay: Adrenergic beta2 receptor (ADRB2) small molecule antagonists, cell-based qHTS assay (AID 1963592); also: series mostly up to about 92 µM; nearly all actives have a fitted effect of over 50% in size
Outline: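 Assay format: CHO-ADRB2 cells, 18-20hr seeding at 37C/5% CO2, then compound plus 1nM isoproterenol agonist mix for 0.5hr RT. Homogeneous time-resolved fluorescence cAMP detection after 1hr, expressed as 665/615 nm ratio.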

[13] = molecular target: D(2) dopamine receptor (Homo sapiens) (UniProt P14416); assay: Dopamine D2 receptor (DRD2) small molecule agonists, cell-based qHTS assay (AID 1963594); also: nearly all actives have a fitted effect of over 35% in size
Outline: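 cAMP accumulation in DRD2-HEK293 cells measured by HTRF after 1 h detection; compounds added 10 min before NKH477 (200nM […]) forskolin-analogue stimulation, 30 min at room temperature, with Ro20-1724 present at 0.1 mM final.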

[14] = molecular target: D(2) dopamine receptor (Homo sapiens) (UniProt P14416); assay: Dopamine D2 receptor (DRD2) small molecule antagonists, cell-based qHTS assay (AID 1963595; active = well fitted inhibition curve with a large enough effect in the signal ratio in the repeat runs, with a control signal flat; the % refers to the signal ratio)
Outline: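 HEK293 cells stably expressing DRD2 were preincubated with 0.1 mM Ro20-1724, then with compound for 10 min at room temperature. Cells were stimulated with 200 nM NKH477 plus 12 nM quinpirole for 30 min, and cAMP was read by HTRF.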

[15] = p53 small molecule agonists, cell-based qHTS assay: qHTS cell viability counter screen (AID 1963581); also: nearly all actives have a fitted effect of over 45% in size
Outline: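 Viability was counter-screened in parallel with the p53 agonist reporter by measuring intracellular ATP luminescence in the same HCT-116 p53RE-bla wells after 16 h compound treatment at 37 C.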

[16] = molecular target: 5-hydroxytryptamine receptor 2A (Homo sapiens) (UniProt P28223); assay: 5-hydroxytryptamine receptor 2A (HTR2A) small molecule antagonists, cell-based qHTS assay (AID 1963586); also: nearly all actives have a fitted effect of over 45% in size
Outline: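 CHO cells stably expressing human HTR2A were plated for 18 h at 37 C, then loaded with calcium dye for 1 h. Compounds were preincubated 5 min at room temperature before DOI (4 nM solution) was added. Kinetic fluorescence was read for 3 min.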

[17] = molecular target: 5-hydroxytryptamine receptor 2A (Homo sapiens) (UniProt P28223); assay: 5-hydroxytryptamine receptor 2A (HTR2A) small molecule agonists, cell-based qHTS assay (AID 1963587); also: nearly all actives have a fitted effect of over 30% in size
Outline: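 Kinetic calcium-flux fluorescence (2 min, 1 sec intervals) after compound addition in agonist mode. HTR2A-CHO cells were cultured 18 h, then dye-loaded 1 h at 37 C.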

[18] = molecular target: Muscarinic acetylcholine receptor M1 (Homo sapiens) (UniProt P11229); assay: Cholinergic receptor muscarinic 1 (CHRM1) small molecule antagonists, cell-based qHTS assay (AID 1963588); also: nearly all actives have a fitted effect of over 40% in size
Outline: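 Compounds were tested at 15 concentrations in three independent runs. Dye-loaded CHRM1-CHO cells were exposed 5 min at room temperature before stimulation by acetylcholine added at 50nM. Intracellular calcium was read kinetically on FDSS for 3 min.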

[19] = cAMP Responsive Elements (CRE) small molecule agonists, cell-based qHTS assay (AID 1963590)
Outline: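 Cells carrying a CRE-driven beta-lactamase reporter (HEK 293T) are seeded, incubated overnight (18 h), and treated with test compounds for 3 h at 37 C; reporter activity is then detected with a FRET substrate after 2 h at room temperature.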

[20] = molecular target: Beta-2 adrenergic receptor (Homo sapiens) (UniProt P07550); assay: Adrenergic beta2 receptor (ADRB2) small molecule agonists, cell-based qHTS assay (AID 1963593);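 also: CHO cells stably overexpressing human ADRB2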
Outline: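 CHO cells stably over-expressing ADRB2 were plated overnight at 37C, then dosed with compounds plus a stimulation mix containing 100uM IBMX and 25uM Ro-20-1724 for 0.5hr at room temperature. cAMP was measured by HTRF competition, 1hr.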

Chain of 5-hydroxytryptamine receptor 2A (Homo sapiens) (P28223 whole entry, looked up): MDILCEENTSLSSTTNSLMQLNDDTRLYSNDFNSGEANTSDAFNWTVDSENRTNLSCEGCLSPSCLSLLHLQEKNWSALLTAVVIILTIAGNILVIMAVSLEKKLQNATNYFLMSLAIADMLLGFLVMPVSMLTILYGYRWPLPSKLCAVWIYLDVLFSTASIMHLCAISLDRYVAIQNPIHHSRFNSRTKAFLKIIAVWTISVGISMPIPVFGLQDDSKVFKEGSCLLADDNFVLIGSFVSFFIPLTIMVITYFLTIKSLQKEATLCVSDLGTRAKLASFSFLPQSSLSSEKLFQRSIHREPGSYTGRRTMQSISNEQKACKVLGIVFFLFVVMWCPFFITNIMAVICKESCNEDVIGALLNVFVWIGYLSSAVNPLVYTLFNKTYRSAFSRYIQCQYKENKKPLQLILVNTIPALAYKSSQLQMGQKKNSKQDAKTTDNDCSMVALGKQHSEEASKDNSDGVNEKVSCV
Chain of D(2) dopamine receptor (Homo sapiens) (P14416 whole entry, looked up): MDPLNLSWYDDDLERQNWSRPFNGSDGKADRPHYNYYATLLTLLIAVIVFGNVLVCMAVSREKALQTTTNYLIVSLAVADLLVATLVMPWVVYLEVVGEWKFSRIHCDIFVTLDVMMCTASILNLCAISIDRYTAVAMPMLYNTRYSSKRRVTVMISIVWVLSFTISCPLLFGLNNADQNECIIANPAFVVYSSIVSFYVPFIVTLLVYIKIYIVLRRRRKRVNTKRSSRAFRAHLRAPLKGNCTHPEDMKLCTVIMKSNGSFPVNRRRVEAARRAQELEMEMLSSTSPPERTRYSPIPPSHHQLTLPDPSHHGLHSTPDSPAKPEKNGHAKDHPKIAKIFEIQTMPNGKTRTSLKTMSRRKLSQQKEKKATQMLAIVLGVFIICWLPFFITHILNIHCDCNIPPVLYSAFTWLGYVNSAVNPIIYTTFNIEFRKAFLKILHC
Chain of Muscarinic acetylcholine receptor M1 (Homo sapiens) (P11229 whole entry, looked up): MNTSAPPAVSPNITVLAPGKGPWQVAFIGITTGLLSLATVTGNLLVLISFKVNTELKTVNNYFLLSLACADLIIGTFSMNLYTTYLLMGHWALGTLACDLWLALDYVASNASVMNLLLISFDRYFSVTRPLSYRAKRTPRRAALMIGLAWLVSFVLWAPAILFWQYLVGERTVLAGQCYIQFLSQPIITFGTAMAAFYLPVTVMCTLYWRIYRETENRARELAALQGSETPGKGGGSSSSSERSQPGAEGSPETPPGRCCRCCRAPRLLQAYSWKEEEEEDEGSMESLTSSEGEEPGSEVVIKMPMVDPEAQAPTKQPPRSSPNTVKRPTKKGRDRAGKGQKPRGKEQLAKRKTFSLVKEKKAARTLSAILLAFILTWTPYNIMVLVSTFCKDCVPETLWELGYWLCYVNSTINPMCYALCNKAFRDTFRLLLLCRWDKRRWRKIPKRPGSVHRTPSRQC
Chain of Gonadotropin-releasing hormone receptor (Homo sapiens) (P30968 whole entry, looked up): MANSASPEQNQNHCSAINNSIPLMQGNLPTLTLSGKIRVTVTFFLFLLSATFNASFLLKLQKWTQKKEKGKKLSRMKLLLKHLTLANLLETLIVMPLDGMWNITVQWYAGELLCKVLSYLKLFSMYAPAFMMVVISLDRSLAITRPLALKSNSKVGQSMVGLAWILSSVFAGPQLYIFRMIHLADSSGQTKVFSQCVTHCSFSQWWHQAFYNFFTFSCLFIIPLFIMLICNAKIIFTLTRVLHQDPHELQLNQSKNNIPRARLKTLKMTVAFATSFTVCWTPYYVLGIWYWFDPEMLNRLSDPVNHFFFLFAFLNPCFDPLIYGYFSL
Chain of Beta-2 adrenergic receptor (Homo sapiens) (P07550 whole entry, looked up): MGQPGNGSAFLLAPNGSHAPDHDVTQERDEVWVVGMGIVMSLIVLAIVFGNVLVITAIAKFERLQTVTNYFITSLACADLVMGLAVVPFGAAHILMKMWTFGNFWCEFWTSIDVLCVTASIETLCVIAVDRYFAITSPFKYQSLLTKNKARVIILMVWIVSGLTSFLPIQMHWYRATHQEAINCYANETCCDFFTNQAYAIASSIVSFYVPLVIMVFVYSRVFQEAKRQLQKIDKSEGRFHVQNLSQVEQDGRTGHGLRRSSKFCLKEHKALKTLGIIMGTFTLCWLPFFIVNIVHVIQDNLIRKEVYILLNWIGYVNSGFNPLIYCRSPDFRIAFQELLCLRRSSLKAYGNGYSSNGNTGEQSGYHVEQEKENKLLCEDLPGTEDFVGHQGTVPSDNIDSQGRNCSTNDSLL
Chain of KiSS-1 receptor (Homo sapiens) (Q969F8 whole entry, looked up): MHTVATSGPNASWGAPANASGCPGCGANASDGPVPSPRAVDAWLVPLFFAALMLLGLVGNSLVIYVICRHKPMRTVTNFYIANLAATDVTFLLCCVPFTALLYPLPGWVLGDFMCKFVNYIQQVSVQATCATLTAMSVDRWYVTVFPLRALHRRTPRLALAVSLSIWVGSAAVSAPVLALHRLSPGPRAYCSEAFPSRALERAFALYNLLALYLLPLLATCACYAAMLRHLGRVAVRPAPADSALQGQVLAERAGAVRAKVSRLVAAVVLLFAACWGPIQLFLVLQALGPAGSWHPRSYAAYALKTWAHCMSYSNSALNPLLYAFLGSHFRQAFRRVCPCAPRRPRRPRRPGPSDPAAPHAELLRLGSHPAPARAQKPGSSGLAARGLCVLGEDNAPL

SMILES	Potency [1]	Potency [2]	Potency [3]	Potency [4]	Potency [5]	Potency [6]	Potency [7]	Potency [8]	Potency [9]	Potency [10]	Potency [11]	Potency [12]	Potency [13]	Potency [14]	Potency [15]	Potency [16]	Potency [17]	Potency [18]	Potency [19]	Potency [20]
CCCCOCCOP(=O)(OCCOCCCC)OCCOCCCC	inactive	inactive	inactive	inactive	inactive	inactive	inactive	inactive	inactive	inactive	inactive	inactive	inactive	inactive	–	–	–	–	–	–
CC(=O)[C@H]1CC[C@H]2[C@@H]3CC[C@H]4C[C@](C)(O)CC[C@]4(C)[C@H]3CC[C@]12C	inactive	inactive	inactive	–	inactive	inactive	inactive	inactive	inactive	inactive	inactive	inactive	inactive	inactive	inactive	inactive	inactive	inactive	inactive	–
CCOC(=O)C(C)OC(=O)c1cc(Oc2ccc(C(F)(F)F)cc2Cl)ccc1[N+](=O)[O-] (stereo unspecified)	inactive	inactive	inactive	inactive	inactive	–	inactive	inactive	–	–	inactive	inactive	inactive	inactive	inactive	inactive	inactive	inactive	inactive	–
CCCC[n+]1ccccc1	inactive	inactive	inactive	inactive	–	–	inactive	–	–	–	inactive	inactive	inactive	inactive	inactive	–	–	inactive	inactive	inactive
CC1(C)Cc2cccc(O)c2O1	inactive	inactive	inactive	inactive	–	–	inactive	inactive	–	inactive	inactive	inactive	inactive	inactive	inactive	inactive	inactive	inactive	inactive	–
Oc1ccc(Cl)cc1Cl	inactive	inactive	inactive	–	inactive	inactive	inactive	inactive	inactive	inactive	inactive	inactive	inactive	inactive	inactive	inactive	inactive	inactive	inactive	inactive
C=CCCC#N	inactive	inactive	inactive	inactive	inactive	–	inactive	inactive	inactive	inactive	inactive	inactive	inactive	inactive	inactive	–	inactive	inactive	inactive	–
Nc1ccc(Oc2ccc(N)cc2)cc1	inactive	inactive	inactive	inactive	inactive	inactive	inactive	inactive	inactive	inactive	inactive	inactive	inactive	inactive	–	inactive	–	inactive	inactive	inactive
COc1ccc(C(O)(c2cncnc2)C2CC2)cc1 (stereo unspecified)	inactive	inactive	inactive	–	inactive	inactive	inactive	inactive	inactive	inactive	inactive	inactive	inactive	inactive	inactive	inactive	inactive	inactive	inactive	inactive
Nc1ccc(N)cc1	inactive	61.1 µM (active) and 18.8 µM (active) and inactive	inactive	–	–	–	inactive	inactive	–	inactive	–	inactive	–	inactive	inactive	inactive	inactive	inactive	inactive	inactive
CC(C)c1ccc(OP(=O)(Oc2ccc(C(C)C)cc2)Oc2ccc(C(C)C)cc2)cc1	inactive	61.6 µM (active) and inactive and 30.6 µM (active)	inactive	–	–	–	inactive	inactive	–	inactive	inactive	inactive	inactive	inactive	–	inactive	inactive	inactive	–	–
C=CC=O	inactive	inactive	inactive	–	inactive	–	inactive	inactive	inactive	inactive	–	inactive	inactive	inactive	inactive	inactive	inactive	inactive	inactive	–
N#Cc1cccc(C#N)c1	inactive	inactive	inactive	–	–	inactive	inactive	inactive	inactive	inactive	–	inactive	inactive	inactive	inactive	inactive	inactive	inactive	inactive	–
COc1ccc(C=O)cc1	inactive	inactive	inactive	–	inactive	inactive	inactive	inactive	inactive	inactive	inactive	inactive	inactive	inactive	inactive	inactive	inactive	–	inactive	–
